Source: PubChem BioAssay
This is one part of a sample in which hits are shown more often than they occur.
Tb PYK inh: blocks Trypanosoma brucei pyruvate kinase. Q57TT1. TbPYK enzyme, Kinase-Glo Plus ATP luminescence, 45 min. Potency, µM (highest dose often 76.8 µM), for the others: top-dose activity, negative = inhibition, usual class: inhibitors. 0.12% of 410,000 active; note: potency is the fitted concentration of half-maximal effect; % is set by controls: 0 for no effect and ±100 for the full control effect; nearly all actives have a fitted effect of over 50% in size
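Assay buffer: 50 mM TEA pH 7.2, 100 mM KCl, 10 mM MgCl2, 0.05% BSA, 0.01% Tween-20. Pyruvate kinase from T. brucei plus substrate met compound, then ADP (130 uM final). Luminescence was read post 45 min RT.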
Cycloheximide cs: counter-screen hit for Shiga toxin inhibitors, cycloheximide; 12% of 300,000 active; max response, %; cell reporter, cycloheximide protein synthesis inhibition counterscreen; in the data active = max response mostly above about 13%, no sharp cut-off; inactive = mostly below about 14%; note: read at 38.3 µM for the half of the compounds with a filed dose; 0% is about no effect
Giardia FBPA inh: Giardia lamblia aldolase inhibition; A8B2U2; purified Giardia FBPA; Potency, µM (titrated, usually from 59.6 µM), for inactives: at the highest dose activity, negative = inhibition, hits mostly inhibitors; 0.71% of 290,000 active; note: potency is the fitted concentration of half-maximal effect; % is set by controls: 0 for no effect and ±100 for the full control effect; nearly all actives have a fitted effect of over 55% in size
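40 nM FBPA preincubated 10 min at RT with compound (up to 57.5 uM final), then substrate plus GAPDH/TPI/NAD/arsenate coupling and diaphorase/resazurin added. Fluorescence read after 20 min at RT, 525/598 nm.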
Shiga inhibitor: Shiga toxin inhibition | Vero cells, Shiga toxin protein synthesis inhibition reporter | inhibition, % at 38.7 µM | 9.2% of 290,000 active | AID 2315; in the data active = inhibition mostly above about 28%, no sharp cut-off; inactive = mostly below about 43%; note: 0% is about no effect
RE007 growth inh: less growth of the S. pombe RE007 Vpr strain; S. pombe RE007 Vpr strain, BacTiter-Glo ATP luminescence, 24 h; Potency, µM (doses to about 92.2 µM), for the others: at the top dose activity change, negative = less growth, most hits filed as inhibitors; 0.21% of 360,000 active; AID 651644; active = well fitted falling curve with a large enough effect; inconclusive = small, poorly fitted or top-dose-only effect; inactive = no such curve, though single readings can be large or run the other way; note: potency is the fitted concentration of half-maximal effect; % is set by controls: 0 for no effect and ±100 for the full control effect; nearly all actives have a fitted effect of over 50% in size
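Fission yeast strain RE007, carrying one chromosomally integrated HIV-1 vpr copy, was seeded at OD 0.01 in PMG+AL medium with 23 nL pinned compound. After 24 h at 30 °C and 99% humidity, viability was read by BacTiter-Glo luminescence.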
LmPK inhibitor: inhibitors of Leishmania mexicana pyruvate kinase; Q27686; purified LmPK, Kinase-Glo ATP luminescence, 1 h; Potency, µM (highest dose often 57.5 µM), for inactives: at the top dose activity change, negative = inhibition, usual class: inhibitors; 0.37% of 290,000 active; note: potency is the fitted concentration of half-maximal effect; % is set by controls: 0 for no effect and ±100 for the full control effect
Target sequence (Q27686 whole entry, looked up): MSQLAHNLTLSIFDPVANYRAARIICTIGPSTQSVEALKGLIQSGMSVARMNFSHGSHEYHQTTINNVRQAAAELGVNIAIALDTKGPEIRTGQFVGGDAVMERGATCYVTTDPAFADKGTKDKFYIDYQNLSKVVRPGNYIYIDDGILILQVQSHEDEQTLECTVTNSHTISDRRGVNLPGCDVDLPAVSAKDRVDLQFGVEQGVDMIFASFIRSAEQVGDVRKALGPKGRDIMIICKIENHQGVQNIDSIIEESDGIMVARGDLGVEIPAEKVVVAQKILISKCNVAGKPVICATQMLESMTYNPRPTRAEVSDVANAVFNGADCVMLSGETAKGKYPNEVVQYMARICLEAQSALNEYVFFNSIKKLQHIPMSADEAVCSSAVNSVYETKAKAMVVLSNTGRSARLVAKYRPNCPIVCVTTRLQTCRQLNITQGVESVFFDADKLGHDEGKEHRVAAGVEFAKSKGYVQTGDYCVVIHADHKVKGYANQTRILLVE
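Screened at intermediate enzyme activity to detect both inhibitors and activators: LmPK at 0.1 nM, with a 0.5 nM enzyme column as activation reference. PEP 0.5 mM, ADP 0.1 mM; ATP detected by luminescence after 1 h.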
Active calls of the source: *; [ ] = dose if it differs, or a comment. Unless noted, calls come from the whole dose curve; as a rule, active = well fitted curve in the direction sought with a large enough effect; inconclusive = small, poorly fitted or top-dose-only effect, or another doubt; inactive = no such curve, though single readings can be large; an effect the other way counts as inactive or inconclusive.

`COc1ccc(CCNc2oc(COc3ccc(Br)cc3)nc2C#N)cc1OC` gave Tb PYK inh -5.0%, Cycloheximide cs -6.2, Giardia FBPA inh -8.9%, Shiga inhibitor -4.3, RE007 growth inh -1.9% and LmPK inhibitor 9.7%.
Screening CCOc1ccc(/C=C/C(=O)c2c(O)cc(C)oc2=O)cc1 returned Tb PYK inh -15.0%, Cycloheximide cs 42.3*, Giardia FBPA inh -1.8%, Shiga inhibitor 56.7*, RE007 growth inh -13.1% and LmPK inhibitor inconclusive.
For Nc1nc(Nc2ccccc2)nc(NCc2ccco2)c1[N+](=O)[O-] the results were Tb PYK inh 0.9%, Cycloheximide cs -1.6, Giardia FBPA inh -4.7%, Shiga inhibitor 0.0, RE007 growth inh 48.7% and LmPK inhibitor 0.8%.
Screening CN1CCN(Cc2ccc(-c3ccc(Cl)cc3)o2)CC1 returned Tb PYK inh 0.8%, Cycloheximide cs 25.5*, Giardia FBPA inh -5.7%, Shiga inhibitor 67.0, RE007 growth inh 2.5% and LmPK inhibitor 8.3%.
Screening COC(=O)c1sc(NC(=O)COc2ccc(C)cc2)nc1C returned Tb PYK inh -10.7%, Cycloheximide cs -1.0, Giardia FBPA inh 0.0%, Shiga inhibitor -5.2, RE007 growth inh -23.0% and LmPK inhibitor 8.6%.
Screening Oc1ccccc1-c1nc2c3ccccc3c3ccccc3c2[nH]1 returned Tb PYK inh -11.8%, Cycloheximide cs 9.1, Giardia FBPA inh 17.7µM*, Shiga inhibitor 35.7, RE007 growth inh -12.9% and LmPK inhibitor 9.1%.
COC(=O)Cc1ccc(NC(=S)N2CCCC(C)C2)cc1 (stereo not drawn) was read as Tb PYK inh 1.8%, Cycloheximide cs 40.6*, Giardia FBPA inh -7.4%, Shiga inhibitor 11.0, RE007 growth inh -6.7% and LmPK inhibitor 9.6%.
For CCN(CC)CCNCc1nc2ccccc2c(=O)n1-c1ccc(F)cc1 the results were Tb PYK inh -0.9%, Cycloheximide cs -4.0, Giardia FBPA inh -7.7%, Shiga inhibitor -5.5, RE007 growth inh 16.9% and LmPK inhibitor -5.0%.
Screening O=C(NCc1cccs1)C(=O)c1c[nH]c2ccccc12 returned Tb PYK inh 1.7%, Cycloheximide cs 33.2*, Giardia FBPA inh 1.0%, Shiga inhibitor 90.2, RE007 growth inh -5.3% and LmPK inhibitor -0.8%[11.5 µM].
COc1ccccc1OCCNC(=O)c1ccc(Br)cc1 was read as Tb PYK inh 2.9%, Cycloheximide cs 36.4*, Giardia FBPA inh -5.3%, Shiga inhibitor 61.8*, RE007 growth inh 18.0% and LmPK inhibitor 2.0%.
For CCOc1ccccc1CNCc1c(C(=O)O)n(Cc2ccc(F)cc2)c2cc(C)ccc12 the results were Tb PYK inh -3.1%.
O=C(NC1CC(=O)N(c2ccccc2)C1)c1cccs1 (stereo not drawn) was read as Tb PYK inh 0.0%.
For O=C(N/N=C/c1sc(=O)[nH]c1-[n+]1ccc2ccccc2c1)c1ccccc1[O-] the results were Tb PYK inh 2.5%, Cycloheximide cs 27.1*, Shiga inhibitor 48.4*, RE007 growth inh 1.2% and LmPK inhibitor -6.1%.
Screening CCOC(=O)c1cc(-c2ccc(OC)c(S(=O)(=O)NC3CCCCC3)c2)on1 returned Tb PYK inh -3.6%.
`Cc1cc(C)c(NC(=S)NCC2CCN(C(C)c3ccccc3)C2)c(C)c1` (stereo not drawn) gave Tb PYK inh inconclusive, Cycloheximide cs -9.9, Giardia FBPA inh 1.99µM*, Shiga inhibitor -15.7, RE007 growth inh -4.6% and LmPK inhibitor -2.1%.
For Cc1cccc(NNC(=S)Nc2c(C)cccc2C)c1 the results were Tb PYK inh -1.6%, Cycloheximide cs -3.4, Giardia FBPA inh -7.5%, Shiga inhibitor -16.9, RE007 growth inh -7.6% and LmPK inhibitor -3.5%.
`COC(=O)c1cccc(NC(=O)Cn2nnc3ccccc32)c1` gave Tb PYK inh 3.3%, Cycloheximide cs 9.7, Giardia FBPA inh -0.2%, Shiga inhibitor 33.5, RE007 growth inh -1.7% and LmPK inhibitor -2.3%.
For COc1ccc(OC)c(C2NC(=S)NC(C)=C2C(=O)Nc2ccccn2)c1 (stereo not drawn) the results were Tb PYK inh -6.7%, Cycloheximide cs -1.8, Giardia FBPA inh -0.3%, Shiga inhibitor 11.2, RE007 growth inh 4.7% and LmPK inhibitor -0.2%.
Screening COc1ccc(C(=O)CCN2CCCCCC2)cc1 returned Tb PYK inh 0.4%, Cycloheximide cs 10.5, Giardia FBPA inh -7.2%, Shiga inhibitor 14.5, RE007 growth inh 7.08µM* and LmPK inhibitor 2.2%.
C/C(=N\OC(=O)Nc1ccccc1)c1ccc(C)cc1 was read as Tb PYK inh -12.4% and RE007 growth inh inconclusive.
`C=C(C)CN(CC)C(=O)c1ccc(OC2CCN(S(=O)(=O)N(C)C)CC2)cc1` gave Tb PYK inh -7.1%, Cycloheximide cs 37.9*, Giardia FBPA inh -2.9%, Shiga inhibitor 55.1*, RE007 growth inh 10.8% and LmPK inhibitor 3.7%.
Screening CCOC(=O)c1ccc(NC(=O)CSc2nc(SC)ns2)cc1 returned Tb PYK inh 1.4%, Cycloheximide cs 48.0*, Giardia FBPA inh -6.6%, Shiga inhibitor 60.2*, RE007 growth inh -24.1% and LmPK inhibitor 0.3%.
Screening COC(=O)c1ccccc1NC(=O)c1ccc(-c2nc(COc3ccccc3)c(C)o2)cc1 returned Tb PYK inh -12.8%.
Screening CC(Sc1nnc(NC2CCCCC2)s1)C(=O)Nc1ccc2c(c1)C(=O)c1ccccc1C2=O (stereo not drawn) returned Tb PYK inh -5.7%, Cycloheximide cs 26.5*, Giardia FBPA inh -15.5%, Shiga inhibitor 75.6*, RE007 growth inh 1.0% and LmPK inhibitor 1.9%.
COc1cccc(/C=N/NC(=O)c2cnn(-c3ccccc3)c2N)c1 was read as Tb PYK inh -0.6%, Cycloheximide cs 45.9*, Giardia FBPA inh -17.4%, Shiga inhibitor 71.7*, RE007 growth inh 5.1% and LmPK inhibitor -22.4%.
CS(=O)(=O)c1ccc2nc(NC(=O)C3CCCO3)sc2c1 (stereo not drawn) was read as Tb PYK inh -14.1%, Cycloheximide cs 0.7, Giardia FBPA inh 0.4%, Shiga inhibitor 31.9, RE007 growth inh -13.5% and LmPK inhibitor 3.4%.
Screening O=C(Nc1ccc2c(c1)OCO2)c1c[nH]c(=O)n(-c2ccc(F)cc2)c1=O returned Tb PYK inh 2.6%, Cycloheximide cs 15.6*, Giardia FBPA inh -6.8%, Shiga inhibitor 18.7, RE007 growth inh 35.9% and LmPK inhibitor 0.7%.
O=C(NCc1cccnc1)c1ccc(-c2ccc(Cl)cc2)o1 was read as Tb PYK inh 2.5%, Cycloheximide cs 16.1, Giardia FBPA inh 1.2%, Shiga inhibitor 16.1, RE007 growth inh -1.9% and LmPK inhibitor -10.3%.
`Brc1cc2c(cc1-c1nc3ccccc3s1)OCO2` gave Tb PYK inh 8.2%, Cycloheximide cs 32.8*, Giardia FBPA inh 2.5%, Shiga inhibitor 64.6*, RE007 growth inh -13.1% and LmPK inhibitor 0.7%.
Screening CCOC(=O)C1CCCN(C(=O)CCC(=O)Nc2ccc3nc(N4CCOCC4)cc(C)c3c2)C1 (stereo not drawn) returned Tb PYK inh -5.1%, Cycloheximide cs 24.5*, Giardia FBPA inh -7.0%, Shiga inhibitor 21.1, RE007 growth inh -8.9% and LmPK inhibitor 0.3%.
